In the supplement of paper PMC7393113 one finds mitochondrial superoxide data, which are given here for 14 compounds.

Structures can show the parent of a compound that is named as a salt. ± gives the standard deviation of the averaged measurements.

The subject of the experiment is iBMDM (immortalised mouse bone-marrow-derived macrophages), LPS-stimulated. Description: mitochondrial superoxide (MitoSOX fluorescence) fold increase over unstimulated control; higher = more LPS-induced mitochondrial ROS (less inhibition). The settings on record: inhibitor concentration: 500 nM; LPS: 100 ng/ml; time after LPS: 2 h. The method, boiled down:
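After 20 h in phenol-red-free 1% FCS/DMEM in black 96-well plates, immortalised mouse bone-marrow-derived macrophages were exposed to kinase inhibitors (500 nM) for 30 min, 1 μM MitoSox for 10 min and then LPS (100 ng/ml). A ClarioStar plate reader recorded fluorescence at 510/580 nm every 60 min for 4 h. The reported mitochondrial superoxide is the mean fold induction versus untreated macrophages over triplicate wells.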
For the compound `Cc1ccccc1-n1c(Cn2nc(-c3cccc(O)c3)c3c(N)ncnc32)nc2cccc(C)c2c1=O`, the mitochondrial superoxide is 1.34 ± 0.033.
In turn, `COc1cc(OC)c(/C=C/S(=O)(=O)Cc2ccc(OC)c(NCC(=O)O)c2)c(OC)c1` showed a mitochondrial superoxide of 1.15 ± 0.084.
As for `Cc1cnc(NC(=O)Nc2cc(Br)c(C)cc2OC[C@@H]2CNCCO2)cn1`, the mitochondrial superoxide stood at 1.262 ± 0.0098.
Compound `Cc1ccc(NC(=O)c2ccc(CN3CCN(C)CC3)cc2)cc1Nc1nccc(-c2cccnc2)n1` [Imatinib Mesylate (STI571)] showed a mitochondrial superoxide of 1.76 ± 0.045.
For `Cc1cn(-c2cc(NC(=O)c3ccc(C)c(Nc4nccc(-c5cccnc5)n4)c3)cc(C(F)(F)F)c2)cn1` [Nilotinib (AMN-107)] the value was 1.53 ± 0.07; for `FC(F)(F)c1ccc(/C=C/c2nc(COc3ccc(CCCCn4ccnn4)cc3)co2)cc1` [Mubritinib (TAK 165)], 1.17 ± 0.075.
`CC(C)c1cnn2c(NCc3ccccc3)cc(NCCCCCCN)nc12` registered a mitochondrial superoxide of 1.25 ± 0.025.
Compound `CCC[C@H](NC(=O)/C(C#N)=C/c1cccc(Br)n1)c1ccccc1` [Degrasyn (WP1130)] yielded a mitochondrial superoxide of 1.34 ± 0.032.
As to `Cc1cc(Nc2nc(N[C@@H](C)c3ccc(F)cc3)c(C#N)cc2F)n[nH]1`, the mitochondrial superoxide was found to be 1.18 ± 0.028.
Consider `Nc1nc(N)c2nc(-c3cccc(O)c3)cnc2n1`, for which the mitochondrial superoxide stood at 1.04 ± 0.043.
Compound `CS(=O)(=O)c1ccc(-c2cnc(N)c(C(=O)Nc3ccccc3)n2)cc1` yielded a mitochondrial superoxide of 1.46 ± 0.052.
In turn, `O=c1cc(N2CCOCC2)oc2c1ccc1ccccc12` came in with a mitochondrial superoxide of 1.11 ± 0.062.
Take `Cc1cc(Nc2ncnc3ccc(-c4ccc(CNCCS(C)(=O)=O)o4)cc23)ccc1Oc1ccn2ncnc2c1` [HER2-Inhibitor-1]: the mitochondrial superoxide was found to be 1.34 ± 0.074.
The compound `O=C1NC(=O)C(c2ccccc2[N+](=O)[O-])=C1Nc1ccc(O)c(Cl)c1` came in with a mitochondrial superoxide of 1.45 ± 0.084.
